Source: PubChem BioAssay
Mtb betalactam – beta-lactam sensitization of Mtb H37Rv | M. tuberculosis H37Rv growth with meropenem, percent inhibition | inhibition, % at 25 µM | 0.27% of 330,000 active | AID 434955; call rule not given here;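 note: growth measured after seven days incubation then overnight dye step; 0% = bacteria only wells and 100% = bacteria with antibiotic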
Mtb FBA inh – Mtb fructose-bisphosphate aldolase inhibition. 2.3% of 360,000 active. inhibition, % at 1 µM. purified M. tuberculosis FBA, fluorescence read-out;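 note: 0% = vehicle and 100% = reference inhibitor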
Target sequence (P9WQA3 whole entry, looked up): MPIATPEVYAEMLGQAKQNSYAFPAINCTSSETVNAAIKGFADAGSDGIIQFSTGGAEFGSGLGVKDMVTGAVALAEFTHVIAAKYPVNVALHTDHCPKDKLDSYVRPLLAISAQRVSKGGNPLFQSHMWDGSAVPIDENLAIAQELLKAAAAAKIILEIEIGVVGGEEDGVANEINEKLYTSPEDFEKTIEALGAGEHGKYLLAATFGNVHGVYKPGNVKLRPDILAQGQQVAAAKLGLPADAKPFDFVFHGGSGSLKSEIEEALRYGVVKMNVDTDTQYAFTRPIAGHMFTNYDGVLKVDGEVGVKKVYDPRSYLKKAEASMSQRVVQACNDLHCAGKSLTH
Mtb hypoxia inh – inhibitors of hypoxia-regulated fluorescent reporter in Mycobacterium tuberculosis; M. tuberculosis hypoxia-regulated fluorescent reporter, fluorescence; fluorescence inhibition, % (no concentration beside the values); 0.1% of 300,000 active; AID 1159583; in the data active = fluorescence inhibition mostly above about 23%, no sharp cut-off; inactive = mostly below about 17%
GDH-TPI counter-1 – counter-screen for M. tuberculosis FBA inhibitors: GDH-TPI coupled enzymes; inhibition, % at 4.8 µM; AID 588335; 1.2% of 360,000 active; GDH-TPI coupled enzyme counterscreen, NADH absorbance; in the data active = inhibition above about 30%;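 note: 0% = DMSO wells and 100% = wells lacking the enzyme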
VHR inh abs – blocks human VHR1 dual specificity phosphatase | recombinant VHR phosphatase, pNPP absorbance | inhibition, % at 13.3 µM | 0.52% of 290,000 active | AID 1654; in the data active = inhibition above about 50%
Target sequence (P51452 whole entry, looked up): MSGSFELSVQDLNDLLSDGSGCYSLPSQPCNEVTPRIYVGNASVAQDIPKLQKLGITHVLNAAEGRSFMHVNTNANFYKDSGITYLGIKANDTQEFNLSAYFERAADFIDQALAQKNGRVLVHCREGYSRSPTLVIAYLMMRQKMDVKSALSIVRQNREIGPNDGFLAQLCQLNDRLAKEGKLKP
Mtb FBA confirm – confirmation of M. tuberculosis fructose-bisphosphate aldolase inhibitors; shares compounds with Mtb FBA inh; purified M. tuberculosis FBA, fluorescence read-out; inhibition, % at 1 µM; 78% of 5,600 active;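 note: 0% = vehicle wells and 100% = reference inhibitor wells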
GDH-TPI counter-2 – counter-screen for M. tuberculosis FBA inhibitors: GDH-TPI coupled enzyme inhibition; shares compounds with Mtb FBA inh; GDH-TPI coupled enzyme counterscreen, fluorescence; inhibition, % at 1 µM; 81% of 5,600 active; in the data active = inhibition above about 10%
Numbers without * were called inactive; ? = inconclusive; / = not tested or not shown; + = active, no number. Only some compounds are listed: those with a hit (about 3.6% of all), similar ones and a draw of the others. Cut-off read from the data, not from the text of the source, unless noted: active = inhibition above about 27%; inactive = the rest.

SMILES	Mtb betalactam	Mtb FBA inh	Mtb hypoxia inh	GDH-TPI counter-1	VHR inh abs	Mtb FBA confirm	GDH-TPI counter-2
CCN(C(=O)COC(=O)c1nccnc1N)c1cccc2ccccc12	2	63*	3	7	/	109*	80*
COCCCNc1ccn2nc(-c3cccc(Cl)c3)cc2n1	/	35*	/	0	/	9	-2
COc1ccc(Oc2c(C)oc3c(CN4CCOCC4)c(O)ccc3c2=O)cc1	-6	20	6	24	35	/	/
O=c1c2ccccc2nc(C=Cc2cccc([N+](=O)[O-])c2)n1CCCO	/	/	6	/	/	/	/
Cc1cc(C(=O)OC2C(Cc3ccccc3)NS(=O)(=O)C3CC4C=C[C@]23O4)ccc1[N+](=O)[O-] (stereo not given in full)	/	/	4	/	/	/	/
COc1ccc2c(c1)CCc1cnc(N)nc1-2	90	106*	-2	30	8	-3	-2
CN(C)C(CNC(=O)c1cc(-c2ccco2)nc2ccccc12)c1ccccc1 (stereo not given)	-17	38*	7	10	/	9	-4
N=c1oc2cc(O)ccc2cc1C(=O)Nc1ccc(F)cc1	96	90*	3	-2	2	160*	134*
Nc1nc(-c2ccc(-c3ccccc3)cc2)cs1	55	33*	-5	3	-4	+	+
CCCCC1COCCS(=O)(=O)N1Cc1cccc(F)c1 (stereo not given)	/	/	12	/	/	/	/
CCOC(=O)c1cc2c(=O)n3ccccc3nc2n(CC2CCCO2)c1=NC(C)=O (stereo not given)	8	/	5	18	43	/	/
COc1ccc(C(=O)c2ccc(OC)c(OC)c2)cc1OC	-3	-3	10	15	41	/	/
NC(=O)CSc1nc(N)c2c3c(sc2n1)CCCCC3	43	1	11	-3	19	/	/
CCOC(=O)C1CCN(C(=O)c2cc3cc4cc(OC)ccc4nc3o2)CC1	-8	55*	-2	19	0	109*	98*
Cc1ccc(C(=O)CC(c2cccs2)S(=O)(=O)c2ccc(C)cc2)cc1 (stereo not given)	7	102*	/	2	-4	61*	29*
COC(=O)c1ccc(C=NOCC(=O)Nc2cc(F)ccc2F)cc1	/	/	8	/	/	/	/
S=C1NCC(Cc2ccccc2)N1CCc1cccc2ccccc12 (stereo not given)	/	/	5	/	/	/	/
COc1ccc(C2CC(c3ccncc3)=NN2c2ccc(S(N)(=O)=O)cc2)cc1 (stereo not given)	/	68*	0	11	/	109*	88*
S=C(N/N=C/c1ccccc1Cl)Nc1ccccc1	-2	1	/	29	1	/	/
NC(=O)N/N=C/c1ccc2cccc(OCc3ccccc3)c2n1	57	57*	/	14	-6	173*	138*
CCOC(=O)C1C2COc3ccccc3C2N2C(=O)c3ccc(C)cc3NC(=O)[C@@]12C (stereo not given in full)	/	/	2	/	/	/	/
CCOC(=O)c1sc(C)c2c1NC(C)(c1cccs1)NC2=O (stereo not given)	6	35*	-8	10	13	147*	109*
O=c1oc2c(CN3CCOCC3)c(O)c(Cl)cc2c2c1CCC2	/	/	/	16	3	/	/
C(=Nc1nc2ccccc2n1CCN1CCCCC1)c1ccc2c(c1)OCO2	/	/	-1	/	/	/	/
CCCCCC(=O)Nc1c(-c2ccc(OC)cc2)c(=O)c2ccccc2n1C	?	28*	13	21	10	128*	104*
SMILES	Mtb betalactam	Mtb FBA inh	Mtb hypoxia inh	GDH-TPI counter-1	VHR inh abs	Mtb FBA confirm	GDH-TPI counter-2
O=C(NN=C/C=C/c1ccco1)C(O)c1ccccc1 (stereo not given)	/	/	10	/	/	/	/
C#CCOCCOCCOCCNc1nc(N2CCN(C(=O)Cn3cc(CCCN=C(N)N)nn3)CC2)nc(N2CCN(C(=O)C(C(C)C)n3cc(CCO)nn3)CC2)n1 (stereo not given)	/	/	7	/	/	/	/
O=C(Nc1ccc2oc(-c3ccccc3F)nc2c1)c1ncn[nH]1	95	37*	/	13	31	158*	143*
S=c1[nH]nc(-c2ccco2)n1N=Cc1cccs1	/	/	-4	/	/	/	/
Cc1nc(N=CN(C)C)sc1C(=O)Nc1ccccc1	/	/	-5	/	/	/	/
CCOc1ccc2oc(-c3ccccc3)c(C(=O)N3CCN(CCO)CC3)c2c1	/	42*	/	6	2	93*	90*
COC(=O)c1ccccc1NCCO	3	109*	14	9	7	67*	55*
Oc1cccc(Nc2ncnc3ccccc23)c1	2	1	-4	11	1	/	/
NC(=O)COc1c(-c2ccc(Br)o2)oc2ccccc2c1=O	-3	105*	-4	35*	-8	154*	113*
Cc1[nH]c2ccc(F)cc2c(=O)c1SC(F)(F)C(F)C(F)(F)F (stereo not given)	1	2	10	0	32	/	/
C/C(N)=C(/C#N)C(=O)COC(=O)c1cccc2ccccc12	1	28*	-4	5	-6	73*	55*
COc1cccc(COc2ccc3ccc(=O)oc3c2)c1	6	9	4	10	16	/	/
CCOC(=O)C1CCN(C(=O)Nc2ccc3nccnc3c2)CC1	-10	37*	/	19	8	57*	38*
CN1CC2C3C(=O)N(C)C(=O)C3[C@](C)(C1=O)N2C(=O)c1ccc(F)cc1 (stereo not given in full)	/	/	18	/	/	/	/
COCC(=O)N(C)c1nnc(-c2ccccn2)s1	-4	52*	19	6	2	92*	69*
Cc1ccccc1Cn1cccc1C=C1C(=N)N2C=CSC2=NC1=O	/	/	7	/	/	/	/
CC(=O)C(C)Oc1ccc2c3c(c(=O)oc2c1)CCCC3 (stereo not given)	4	40*	7	6	15	+	146*
CN(Cc1ccccn1)C(=O)CC1C(=O)NCCN1Cc1cccc(Oc2ccccc2)c1 (stereo not given)	0	32*	13	6	-14	165*	122*
CC1(C)Cc2c(c(-c3ccco3)nc3sc4c(NCCN5CCOCC5)ncnc4c23)CO1	87	27*	7	35*	0	5	-1
COc1cc(OC)cc(C(=O)Nn2c(C)nc3ccccc3c2=O)c1	-8	1	/	-8	14	/	/
Cc1ccc(CNC(=O)CN(C(=O)C2(C)CC(=O)N=C3C=CC=CN32)c2ccccc2F)cc1 (stereo not given)	-2	82*	-9	3	31	77*	53*
CN(C(=O)CSc1nc(N)c2c3c(sc2n1)CSC(C)(C)C3)c1ccccc1	70	31*	0	3	-13	61*	49*
CC(CC(=O)N1CCN(C=O)CC1)=NNC(=O)c1cc2ccccc2cc1O	/	/	6	/	/	/	/
